Values joined by “and” are separate entries in the source; they are usually repeats but may differ in a detail not shown here. Identical values can stand only once. Results filed as inconclusive are left out. The source holds several records for some structures; these can differ, active in one and inactive in another. Active and inactive are the calls of the source. Unless noted, calls follow the shape of the full dose curve.
Experiments:
[1] = Nuclear factor erythroid 2-related factor 2/antioxidant responsive element (Nrf2/ARE) small molecule agonists: qHTS cell viability counter screen in human keratinocytes (AID 1919968; active = well fitted curve in the direction sought with a large enough effect in the repeat runs; an effect the other way counts as inactive or inconclusive; also: nearly all actives have a fitted effect of over 55% in size)
Procedure, shortened: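 KeratinoSens cells (HaCaT keratinocytes stably carrying an ARE-luciferase reporter) were seeded at 1,500 cells/well and rested 5 h at 37 C/5% CO2. They were then exposed to compounds in DMSO for 23 h. Viability was read by CellTiter-Fluor fluorescence after 1 h.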

[2] = Nuclear factor erythroid 2-related factor 2/antioxidant responsive element (Nrf2/ARE) small molecule agonists: luciferase reporter gene qHTS assay in human keratinocytes (AID 1919969); also: nearly all actives have a fitted effect of over 35% in size
[3] = target: Gonadotropin-releasing hormone receptor (Homo sapiens) (UniProt P30968); test: Human gonadotropin-releasing hormone receptor (GnRHR) small molecule agonists, calcium flux assay in GnRHR-HEK293 cells (AID 1920063); also: nearly all actives have a fitted effect of over 35% in size
Sequence of Gonadotropin-releasing hormone receptor (Homo sapiens) (P30968 whole entry, looked up): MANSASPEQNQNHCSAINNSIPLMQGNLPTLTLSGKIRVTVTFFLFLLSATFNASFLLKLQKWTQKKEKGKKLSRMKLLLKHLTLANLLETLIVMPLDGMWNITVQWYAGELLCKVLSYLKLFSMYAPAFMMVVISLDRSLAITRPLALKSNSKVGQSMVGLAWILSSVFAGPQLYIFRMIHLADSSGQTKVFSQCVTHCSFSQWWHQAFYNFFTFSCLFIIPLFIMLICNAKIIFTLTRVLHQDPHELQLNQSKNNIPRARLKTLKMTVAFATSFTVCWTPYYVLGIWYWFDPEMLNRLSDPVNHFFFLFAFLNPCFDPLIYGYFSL
Procedure, shortened: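 HEK293 cells stably expressing human GnRHR were plated 18 h at 37 °C, loaded with calcium dye 1 h at 37 °C, then given compound in agonist mode; fluorescence (Ex/Em 480/540) read kinetically for 3 min at 1 s intervals.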

[4] = target: KiSS-1 receptor (Homo sapiens) (UniProt Q969F8); test: Human kisspeptin (KISS1R) small molecule agonists, calcium flux assay in KISS1R-HEK293 cells (AID 1920064; active = well fitted curve in the direction sought with a large enough effect in the repeat runs; an effect the other way counts as inactive or inconclusive)
Sequence of KiSS-1 receptor (Homo sapiens) (Q969F8 whole entry, looked up): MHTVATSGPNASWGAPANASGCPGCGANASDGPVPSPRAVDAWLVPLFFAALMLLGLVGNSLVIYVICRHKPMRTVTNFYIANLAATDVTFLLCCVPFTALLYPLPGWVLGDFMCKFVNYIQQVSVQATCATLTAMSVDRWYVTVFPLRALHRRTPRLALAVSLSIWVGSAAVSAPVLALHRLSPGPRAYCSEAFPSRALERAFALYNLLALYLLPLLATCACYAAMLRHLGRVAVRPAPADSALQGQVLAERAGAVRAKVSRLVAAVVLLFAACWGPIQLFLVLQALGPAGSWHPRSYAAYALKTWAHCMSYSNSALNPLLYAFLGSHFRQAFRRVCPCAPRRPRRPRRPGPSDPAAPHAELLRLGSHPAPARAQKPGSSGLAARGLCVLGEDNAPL
Procedure, shortened: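 HEK293 cells stably expressing human KISS1R were plated 18 h at 37 °C, loaded with calcium dye for 1 h at 37 °C, then given compound by pin tool. Fluorescence (Ex/Em 480/540) was read kinetically for 3 min.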

[5] = G protein-coupled receptor (GPCR) small molecule agonists, calcium flux assay: HEK293 wild type cell line counter screen (AID 1920065)
Procedure, shortened: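 Cells were plated and cultured 18 h at 37 C/5% CO2, then loaded with calcium dye for 1 h at 37 C. Compounds in DMSO were pin-transferred in agonist mode, and fluorescence (Ex/Em 480/540) was read kinetically for 3 min at 1 s intervals.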

[6] = p53 small molecule agonists, cell-based qHTS assay with human liver microsomes (AID 1963577);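 also: p53 response element beta-lactamase reporter cells with liver microsomes plus NADPH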
Procedure, shortened: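 In this qHTS, p53 response-element beta-lactamase cells receive test compound together with a microsome/NADPH activating system (0.5 mg/mL final each) and are incubated 16 h at 37 C before LiveBLAzer fluorescence detection.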

[7] = p53 small molecule agonists, cell-based qHTS assay with rat liver microsomes (AID 1963578)
Procedure, shortened: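 Agonist mode in p53RE-bla reporter cells, with compounds co-incubated 16 h at 37 C alongside 0.5 mg/mL rat liver microsomes and 0.5 mg/mL NADPH (final), followed by a 2 h LiveBLAzer detection step.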

[8] = p53 small molecule agonists, cell-based qHTS assay with human liver microsomes: qHTS cell viability counter screen (AID 1963579); also: nearly all actives have a fitted effect of over 45% in size
Procedure, shortened: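 Metabolically activated exposure: compounds, human liver microsomes and NADPH (0.5 mg/mL final apiece) were added to p53RE-bla cells seeded 5 h earlier, left 16 h at 37 C, and then assessed for viability by CellTiter-Glo luminescence.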

[9] = p53 small molecule agonists, cell-based qHTS assay with rat liver microsomes: qHTS cell viability counter screen (AID 1963580); also: nearly all actives have a fitted effect of over 45% in size
Procedure, shortened: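 Viability is assessed in parallel with the p53 reporter read: HCT-116 p53RE-bla cells receive compounds plus rat microsomes and NADPH (0.5 mg/mL final apiece), incubate 16 h at 37 C, and then CellTiter-Glo luminescence is recorded.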

[10] = p53 small molecule agonists, cell-based qHTS assay: qHTS cell viability counter screen (AID 1963581); also: nearly all actives have a fitted effect of over 45% in size
Procedure, shortened: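 p53RE-bla HCT-116 cells were exposed to compounds for 16 h at 37 C; after the beta-lactamase FRET read in the same wells, CellTiter-Glo was added and luminescence (intracellular ATP) read after 30 min at room temperature.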

[11] = p53 small molecule agonists, cell-based qHTS assay (AID 1963582; active = well fitted activation curve with a large enough effect in the signal ratio in the repeat runs, not every such curve was filed as active; the % refers to the signal ratio)
Procedure, shortened: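 p53RE-bla beta-lactamase reporter cells rested 5 h at 37 C/5% CO2, then received compounds in DMSO by pin transfer and were incubated 16 h at 37 C. LiveBLAzer B/G FRET substrate was loaded for 2 h at room temperature before fluorescence reading.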

[12] = target: 5-hydroxytryptamine receptor 2A (Homo sapiens) (UniProt P28223); test: 5-hydroxytryptamine receptor 2A (HTR2A) small molecule antagonists, cell-based qHTS assay (AID 1963586); also: nearly all actives have a fitted effect of over 45% in size
Sequence of 5-hydroxytryptamine receptor 2A (Homo sapiens) (P28223 whole entry, looked up): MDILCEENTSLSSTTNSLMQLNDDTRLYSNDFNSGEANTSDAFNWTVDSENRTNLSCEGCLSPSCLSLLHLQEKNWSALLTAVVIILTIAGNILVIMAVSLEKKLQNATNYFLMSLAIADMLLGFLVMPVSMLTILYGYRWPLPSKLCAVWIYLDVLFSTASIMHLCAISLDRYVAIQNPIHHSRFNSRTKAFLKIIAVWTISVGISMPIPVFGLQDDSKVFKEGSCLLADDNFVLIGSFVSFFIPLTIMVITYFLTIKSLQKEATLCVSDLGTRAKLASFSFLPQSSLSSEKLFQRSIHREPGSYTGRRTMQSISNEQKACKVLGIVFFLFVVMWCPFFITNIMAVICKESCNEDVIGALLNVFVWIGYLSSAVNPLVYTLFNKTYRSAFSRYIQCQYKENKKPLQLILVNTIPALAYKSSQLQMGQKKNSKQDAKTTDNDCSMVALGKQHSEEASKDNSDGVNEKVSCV
Procedure, shortened: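 Antagonist-mode intracellular calcium assay: DOI (4 nM) added after 5 min compound pre-incubation at room temperature to dye-loaded HTR2A-CHO cells. Fluorescence followed for 3 min, sampled every second.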

[13] = target: 5-hydroxytryptamine receptor 2A (Homo sapiens) (UniProt P28223); test: 5-hydroxytryptamine receptor 2A (HTR2A) small molecule agonists, cell-based qHTS assay (AID 1963587); also: nearly all actives have a fitted effect of over 30% in size
Procedure, shortened: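 CHO cells stably expressing human HTR2A, plated 18 h, loaded with calcium dye 1 h at 37 C. Agonist mode: compounds added and intracellular calcium fluorescence recorded kinetically for 2 min at 1 sec intervals.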

[14] = target: Muscarinic acetylcholine receptor M1 (Homo sapiens) (UniProt P11229); test: Cholinergic receptor muscarinic 1 (CHRM1) small molecule antagonists, cell-based qHTS assay (AID 1963588); also: nearly all actives have a fitted effect of over 40% in size; also: potency is read from the fitted curve at half-maximal effect
Sequence of Muscarinic acetylcholine receptor M1 (Homo sapiens) (P11229 whole entry, looked up): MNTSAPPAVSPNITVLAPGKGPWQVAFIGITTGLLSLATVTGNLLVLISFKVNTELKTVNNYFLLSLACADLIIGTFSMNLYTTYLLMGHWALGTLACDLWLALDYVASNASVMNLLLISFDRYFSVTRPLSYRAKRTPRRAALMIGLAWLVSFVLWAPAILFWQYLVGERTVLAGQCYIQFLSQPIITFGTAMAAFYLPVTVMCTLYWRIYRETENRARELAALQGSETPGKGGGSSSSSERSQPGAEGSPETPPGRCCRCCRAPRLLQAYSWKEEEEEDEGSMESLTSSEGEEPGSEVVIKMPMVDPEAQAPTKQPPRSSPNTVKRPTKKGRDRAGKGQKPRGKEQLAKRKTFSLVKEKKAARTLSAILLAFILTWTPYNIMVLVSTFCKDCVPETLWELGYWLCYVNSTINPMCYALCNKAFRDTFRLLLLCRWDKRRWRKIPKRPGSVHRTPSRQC
Procedure, shortened: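 CHRM1-CHO calcium-flux assay, antagonist mode. Cells were seeded 18 h, dye-loaded 1 h at 37 C and given compound for 5 min at RT, then acetylcholine was added at 50nM. FDSS fluorescence was read 3 min; 15 concentrations, three runs.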

[15] = target: Muscarinic acetylcholine receptor M1 (Homo sapiens) (UniProt P11229); test: Cholinergic receptor muscarinic 1 (CHRM1) small molecule agonists, cell-based qHTS assay (AID 1963589); also: nearly all actives have a fitted effect of over 35% in size
Procedure, shortened: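 CHO cells stably expressing human CHRM1, seeded 18 h at 37 C/5% CO2, dye-loaded 1 h at 37 C, then given compound in agonist mode; intracellular calcium fluorescence read kinetically at 1 s intervals. Fifteen concentrations, three independent runs.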

[16] = cAMP Responsive Elements (CRE) small molecule agonists, cell-based qHTS assay (AID 1963590)
Procedure, shortened: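 CRE-bla HEK 293T cells in DMEM with 10% dialyzed FBS, NEAA, pyruvate and 25 mM HEPES were plated 18 h at 37 C/5% CO2, then exposed to compounds in DMSO for 3 h before LiveBLAzer B/G FRET substrate addition.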

[17] = target: Beta-2 adrenergic receptor (Homo sapiens) (UniProt P07550); test: Adrenergic beta2 receptor (ADRB2) small molecule antagonists, cell-based qHTS assay (AID 1963592); also: series mostly up to about 92 µM; nearly all actives have a fitted effect of over 50% in size
Sequence of Beta-2 adrenergic receptor (Homo sapiens) (P07550 whole entry, looked up): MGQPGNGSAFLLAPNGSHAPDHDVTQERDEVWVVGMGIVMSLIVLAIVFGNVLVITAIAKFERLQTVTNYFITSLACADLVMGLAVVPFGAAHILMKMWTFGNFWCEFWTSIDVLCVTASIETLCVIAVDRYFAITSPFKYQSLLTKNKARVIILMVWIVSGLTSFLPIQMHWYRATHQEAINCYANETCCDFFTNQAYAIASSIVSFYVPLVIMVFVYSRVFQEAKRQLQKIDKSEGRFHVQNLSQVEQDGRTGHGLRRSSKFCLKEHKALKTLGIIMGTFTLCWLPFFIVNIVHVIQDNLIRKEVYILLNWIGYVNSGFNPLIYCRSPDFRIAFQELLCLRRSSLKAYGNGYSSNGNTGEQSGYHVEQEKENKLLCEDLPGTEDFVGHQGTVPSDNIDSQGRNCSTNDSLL
Procedure, shortened: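 Cells (CHO, stable ADRB2 overexpression) incubated 18-20hr at 37C; compounds added from DMSO; agonist mix (1nM isoproterenol, 100uM IBMX, 25uM Ro-20-1724) added; 0.5hr RT; d2-cAMP and anti-cAMP-cryptate added; 1hr RT; 665/615 nm read.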

[18] = target: D(2) dopamine receptor (Homo sapiens) (UniProt P14416); test: Dopamine D2 receptor (DRD2) small molecule agonists, cell-based qHTS assay (AID 1963594); also: nearly all actives have a fitted effect of over 35% in size
Sequence of D(2) dopamine receptor (Homo sapiens) (P14416 whole entry, looked up): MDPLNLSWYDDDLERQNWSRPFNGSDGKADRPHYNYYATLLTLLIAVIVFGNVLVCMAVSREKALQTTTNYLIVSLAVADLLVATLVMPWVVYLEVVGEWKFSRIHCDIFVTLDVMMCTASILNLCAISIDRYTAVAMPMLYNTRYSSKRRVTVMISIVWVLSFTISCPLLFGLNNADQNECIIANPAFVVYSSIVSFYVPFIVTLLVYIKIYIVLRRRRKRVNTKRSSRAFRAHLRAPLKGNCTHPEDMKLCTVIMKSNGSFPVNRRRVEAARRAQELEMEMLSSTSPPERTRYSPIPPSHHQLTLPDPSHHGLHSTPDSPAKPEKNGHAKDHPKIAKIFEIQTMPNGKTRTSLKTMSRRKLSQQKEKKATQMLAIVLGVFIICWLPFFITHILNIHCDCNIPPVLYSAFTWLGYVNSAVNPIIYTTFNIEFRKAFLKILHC
Procedure, shortened: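 HEK293 cells stably expressing human DRD2, pre-treated with PDE inhibitor Ro20-1724 (0.1 mM final) and compound 10 min at room temperature, then stimulated with NKH477 (200nM […]) for 30 min. cAMP read by HTRF (665/620 nm).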

[19] = target: D(2) dopamine receptor (Homo sapiens) (UniProt P14416); test: Dopamine D2 receptor (DRD2) small molecule antagonists, cell-based qHTS assay (AID 1963595; active = well fitted inhibition curve with a large enough effect in the signal ratio in the repeat runs, with a control signal flat; the % refers to the signal ratio)
Procedure, shortened: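 DRD2-HEK293; 0.1 mM Ro20-1724; cpd 10 min RT; NKH477 200 nM + quinpirole 12 nM, 30 min RT; HTRF cAMP (cAMP-d2/anti-cAMP cryptate), 665/620 nm ratio after 1 h.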

[20] = cAMP Responsive Elements (CRE) small molecule antagonists, cell-based qHTS assay (AID 1963591; active = well fitted inhibition curve with a large enough effect in the signal ratio in the repeat runs, not every such curve was filed as active; the % refers to the signal ratio)
Procedure, shortened: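 CRE-bla HEK293T cells were plated 18 h at 37 °C/5% CO2, pinned with compound in DMSO, then stimulated with NKH477 at 0.25 uM final for 3 h. LiveBLAzer B/G FRET substrate was added and plates incubated 2 h at room temperature.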

Measured: Potency

CCOC(=O)C1OC1c1ccccc1 (configuration not stated)
not listed: [20]
inactive: all other assays above

c1ccc2n[nH]nc2c1
inactive: all assays above

O=C(OCC1CCC2OC2C1)C1CCC2OC2C1 (configuration not stated)
inactive: all assays above

NC(=O)OCC(COC(N)=O)c1ccccc1
inactive: all assays above

NCCCCCCN
inactive and 16.8 µM (active): [14]
not listed: [18]
inactive: all other assays above

CC(O)COCC(C)O (configuration not stated)
inactive: all assays above

OCCCc1ccccc1
not listed: [18]
inactive: all other assays above

— PubChem BioAssay (Tox21)
